Assay results published in PubChem BioAssay (NCI).
Values joined by “and” are separate entries in the source; they are usually repeats but may differ in a detail not shown here. Equal values may be shown once. The panel holds about 83,000 compounds, 20% with a hit somewhere; the sample as a whole holds those more often.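 Values shown are percent growth following 48 h exposure of cells in 96-well plates to a single concentration of compound; below 10 was considered active.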 Active and inactive are the calls of the source.

Legend:
Assay in all cases: NCI-60 one-dose screen, 48 h (100 = growth as untreated, 0 = no growth, -100 = all killed)
[1] = tested on: HCT-15 colon; settings: 10 µM unless noted
[2] = tested on: HT29 colon; settings: 10 µM unless noted
[3] = tested on: SNB-75 CNS; settings: 10 µM unless noted
[4] = tested on: SNB-19 CNS; settings: 10 µM unless noted
[5] = tested on: U251 CNS; settings: 10 µM unless noted
[6] = tested on: PC-3 prostate; settings: 10 µM unless noted
[7] = tested on: SK-MEL-5 melanoma; settings: 10 µM unless noted
[8] = tested on: UACC-62 melanoma; settings: 10 µM unless noted
[9] = tested on: LOX IMVI melanoma; settings: 10 µM unless noted
[10] = tested on: SK-MEL-2 melanoma; settings: 10 µM unless noted
[11] = tested on: SN12C renal; settings: 10 µM unless noted
[12] = tested on: UO-31 renal; settings: 10 µM unless noted
[13] = tested on: TK-10 renal; settings: 10 µM unless noted
[14] = tested on: ACHN renal; settings: 10 µM unless noted
[15] = tested on: CAKI-1 renal; settings: 10 µM unless noted
[16] = tested on: A498 renal; settings: 10 µM unless noted
[17] = tested on: CCRF-CEM leukemia; settings: 10 µM
[18] = tested on: MOLT-4 leukemia; settings: 10 µM unless noted
[19] = tested on: EKVX NSCLC; settings: 10 µM
[20] = tested on: SK-MEL-28 melanoma; settings: 10 µM unless noted

CC[C@H](CC[C@@H](C)[C@H]1CC[C@H]2[C@@H]3CC=C4C[C@@H](O)CC[C@]4(C)[C@H]3CC[C@]12C)C(C)C
growth [1]: 80.9% (inactive) and 102% (inactive) | growth [2]: 101% (inactive) and 109% (inactive) | growth [3]: 81.3% (inactive) and 101% (inactive) | growth [4]: 99.5% (inactive) and 98.1% (inactive) | growth [5]: 90.3% (inactive) and 104% (inactive) | growth [6]: 106% (inactive) and 98.2% (inactive) | growth [7]: 95.2% (inactive) and 105% (inactive) | growth [8]: 96% (inactive) and 101% (inactive) | growth [9]: 92.6% (inactive) and 101% (inactive) | growth [10]: 100% (inactive) and 117% (inactive) | growth [11]: 94.7% (inactive) and 105% (inactive) | growth [12]: 92.7% (inactive) and 96.2% (inactive) | growth [13]: 91.7% (inactive) and 107% (inactive) | growth [14]: 94.4% (inactive) and 103% (inactive) | growth [15]: 93.2% (inactive) and 90% (inactive) | growth [16]: 103% (inactive) and 105% (inactive) | growth [17]: 91.1% (inactive) and 97.8% (inactive) | growth [18]: 108% (inactive) and 103% (inactive)

NC(Cc1c[nH]c2ccccc12)C(=O)O (centres undefined)
growth [1]: 107% (inactive) and 104% (inactive) | growth [2]: 110% (inactive) and 97.4% (inactive) | growth [3]: 94.4% (inactive) and 79.6% (inactive) | growth [4]: 104% (inactive) | growth [5]: 103% (inactive) and 97.4% (inactive) | growth [6]: 91% (inactive) and 86.7% (inactive) | growth [7]: 124% (inactive) and 101% (inactive) | growth [8]: 87.3% (inactive) and 92.5% (inactive) | growth [9]: 96.1% (inactive) and 95.8% (inactive) | growth [10]: 110% (inactive) | growth [19]: 93.1% (inactive) and 101% (inactive) | growth [11]: 101% (inactive) | growth [12]: 91.9% (inactive) and 72.6% (inactive) | growth [13]: 103% (inactive) and 98.8% (inactive) | growth [15]: 85% (inactive) | growth [16]: 109% (inactive) and 106% (inactive) | growth [17]: 105% (inactive) and 102% (inactive) | growth [18]: 3.12% (active) and 100% (inactive)

O=C1OC(c2ccccc2)=N/C1=C\c1ccccc1
growth [1]: 105% (inactive) | growth [2]: 113% (inactive) | growth [3]: 83% (inactive) | growth [4]: 98.9% (inactive) | growth [5]: 91% (inactive) | growth [6]: 95.9% (inactive) | growth [7]: 97.7% (inactive) | growth [8]: 101% (inactive) | growth [9]: 98.1% (inactive) | growth [20]: 108% (inactive) | growth [10]: 116% (inactive) | growth [11]: 102% (inactive) | growth [12]: 95.2% (inactive) | growth [13]: 117% (inactive) | growth [14]: 104% (inactive) | growth [15]: 110% (inactive) | growth [17]: 100% (inactive) | growth [18]: 105% (inactive)

O=C1OC(C(O)C(O)CO)C(O)=C1O (centres undefined)
growth [1]: 99.8% (inactive) and 100% (inactive) | growth [2]: 102% (inactive) and 96.4% (inactive) | growth [3]: 100% (inactive) and 90.4% (inactive) | growth [4]: 100% (inactive) and 98.4% (inactive) | growth [5]: 104% (inactive) and 92.5% (inactive) | growth [6]: 93.2% (inactive) and 85.3% (inactive) | growth [7]: 97.2% (inactive) and 106% (inactive) | growth [8]: 103% (inactive) and 99.8% (inactive) | growth [9]: 104% (inactive) and 99.2% (inactive) | growth [10]: 92.9% (inactive) and 101% (inactive) | growth [19]: 110% (inactive) and 99.5% (inactive) | growth [11]: 107% (inactive) and 101% (inactive) | growth [12]: 104% (inactive) and 94.2% (inactive) | growth [13]: 124% (inactive) and 100% (inactive) | growth [15]: 104% (inactive) and 102% (inactive) | growth [16]: 129% (inactive) and 116% (inactive) | growth [17]: 102% (inactive) and 101% (inactive) | growth [18]: 121% (inactive) and 105% (inactive)

c1ccc(CNCCNCc2ccccc2)cc1
growth [1]: 101% (inactive) | growth [2]: 108% (inactive) | growth [3]: 86.7% (inactive) | growth [4]: 107% (inactive) | growth [5]: 96% (inactive) | growth [6]: 92.4% (inactive) | growth [7]: 107% (inactive) | growth [8]: 105% (inactive) | growth [9]: 110% (inactive) | growth [20]: 108% (inactive) | growth [10]: 102% (inactive) | growth [11]: 105% (inactive) | growth [12]: 79.4% (inactive) | growth [13]: 119% (inactive) | growth [14]: 99.7% (inactive) | growth [15]: 98.5% (inactive) | growth [16]: 96.5% (inactive) | growth [17]: 92.6% (inactive) | growth [18]: 105% (inactive)

O=C1C=C(Nc2ccccc2)c2ccccc2C1=O
growth [1]: 14.4% (inactive) and 88.9% (inactive) | growth [2]: 103% (inactive) and 119% (inactive) | growth [3]: 23.5% (inactive) | growth [4]: 45.3% (inactive) and 95.2% (inactive) | growth [5]: 96.6% (inactive) | growth [6]: 53.8% (inactive) and 76.8% (inactive) | growth [7]: 74.2% (inactive) | growth [8]: 4.24% (active) and 97.1% (inactive) | growth [9]: 71.6% (inactive) | growth [10]: 101% (inactive) | growth [19]: 99.8% (inactive) | growth [11]: 20.9% (inactive) and 93.6% (inactive) | growth [12]: 65.1% (inactive) and 79.9% (inactive) | growth [13]: 149% (inactive) and 136% (inactive) | growth [15]: 55.9% (inactive) and 98.1% (inactive) | growth [16]: 87% (inactive) and 113% (inactive) | growth [17]: 65.8% (inactive) and 94.4% (inactive) | growth [18]: 72.7% (inactive) and 87% (inactive)
